In article PMC7819943, “Rice protein-binding microarrays: a tool to detect cis-acting elements near promoter regions in rice”:
In all, about 39,000 sequences were measured (“fluorescence intensity (a.u.)”: median about 4,300, highest 2% from about 39,000 on). The sample as a whole holds a higher share of the highest values than the screen did.

Each sequence was assayed against T1, OsSMF1 (Oryza sativa, UniProt Q6ZLB0 1-436) (assay: protein-binding microarray (RPBM); PBS, 2% BSA, 51.3 ng/ul salmon testes DNA, 50 uM zinc acetate, 200 nM TF, 25 C, 1 h; high values mean tight binding). Conditions: protein: recombinant; tags: N-terminal polyhistidine and DsRed monomer fusion (pET32a); chain copies: 2; label: CyDye5-dUTP incorporated in the synthesized complementary strand; 3' TTTTT single-stranded linker to array surface; dsDNA, one strand shown.
T1 sequence: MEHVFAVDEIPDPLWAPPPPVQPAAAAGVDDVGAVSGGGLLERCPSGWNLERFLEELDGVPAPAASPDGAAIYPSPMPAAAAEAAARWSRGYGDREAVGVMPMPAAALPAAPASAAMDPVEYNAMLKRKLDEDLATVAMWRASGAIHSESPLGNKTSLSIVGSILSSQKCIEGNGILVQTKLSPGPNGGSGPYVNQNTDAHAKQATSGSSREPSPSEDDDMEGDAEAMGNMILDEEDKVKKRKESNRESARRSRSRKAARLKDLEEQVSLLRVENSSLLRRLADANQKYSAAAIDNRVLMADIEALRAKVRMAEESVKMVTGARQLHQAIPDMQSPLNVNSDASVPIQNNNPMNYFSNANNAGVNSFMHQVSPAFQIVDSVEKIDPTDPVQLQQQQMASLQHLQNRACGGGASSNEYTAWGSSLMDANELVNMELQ
In short: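 Binding signal is defined as the fluorescence intensity of each feature in arbitrary units, read on an Axon 4000B scanner. Transcription factors with N-terminal polyhistidine and DsRed fusions came from E. coli BL21-CodonPlus and were purified on Ni–NTA. They were incubated at 200 nM for 1 h at 25 °C on a custom Agilent array that had been made double-stranded with Cy5-dUTP, with 50 µM zinc acetate present, and the array was washed.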

Sequence	binding signal
TATTTTATATTAGTGTTCAAACGTTCGATGTGACATGTGTCGGAGTCACCTAGTGCAG	3930 fluorescence intensity (a.u.)
ACCCATTTTCAGTGGCAGGGTTATTGACACCACACTCACACGGAGTCACCTAGTGCAG	3140 fluorescence intensity (a.u.)
TTGCAGCATCACCTGGCGAGGCGTAGCTAGGAGATGCAGACGGAGTCACCTAGTGCAG	40100 fluorescence intensity (a.u.)
CCGTCTCCACGCACTCGAACGTCACCGACGACCCCGGCAGCGGAGTCACCTAGTGCAG	5490 fluorescence intensity (a.u.)
CGATCTATCTTAGTTCATTCGCTGCAAATCCGACGCCTGACGGAGTCACCTAGTGCAG	3240 fluorescence intensity (a.u.)
ACACGGCCTATAAATATCTAACCATCCTTTGCCTGTCGAGCGGAGTCACCTAGTGCAG	4970 fluorescence intensity (a.u.)
ACCAGTACGCATAGCATCATGTTGTTCCTGTGAAAGCATCCGGAGTCACCTAGTGCAG	3460 fluorescence intensity (a.u.)
ATACCATATGAGCAAATACGCAGGAATCAGTACTGTATTTCGGAGTCACCTAGTGCAG	39500 fluorescence intensity (a.u.)
CACGAGCTGGTGGGCATCGAGGACTCCACACACGCGCATCCGGAGTCACCTAGTGCAG	42800 fluorescence intensity (a.u.)
GCGCACACACACACACAGATATATATATATATATATATATCGGAGTCACCTAGTGCAG	4200 fluorescence intensity (a.u.)
GAATTAGCTTGATTGACAGAAACAAATGGCTACAACTACACGGAGTCACCTAGTGCAG	65500 fluorescence intensity (a.u.)
CTACTAATAAGGCGTGTTATTATTGGTCATCAATGGCGTCCGGAGTCACCTAGTGCAG	3300 fluorescence intensity (a.u.)
TCCACCGTCTGCTACTGCTAGCGTGCTACTGTCTCGCTGACGGAGTCACCTAGTGCAG	3350 fluorescence intensity (a.u.)
TTGCTAGTTGGTACAAAGTAAGCATGCAACACTTGTATGCCGGAGTCACCTAGTGCAG	42200 fluorescence intensity (a.u.)
AATTGGACAATTCATCATAAATTTTGCATGAATGATGACACGGAGTCACCTAGTGCAG	3750 fluorescence intensity (a.u.)
GCCGTGAACCAAAGCTCTTGCCGTGCTGTGCCGTGCCGGTCGGAGTCACCTAGTGCAG	3220 fluorescence intensity (a.u.)
GTACAGCAGGAATCGCTGCTGGCGTCGCTTCGTCGGTTGTCGGAGTCACCTAGTGCAG	65100 fluorescence intensity (a.u.)
GCTATTTATCTCATATGATGTCTTGGATGTTGTGTAGAAACGGAGTCACCTAGTGCAG	40600 fluorescence intensity (a.u.)
AGGATTTCATGTGTTTTGGTTAACATATTCATGTGTGTCTCGGAGTCACCTAGTGCAG	3500 fluorescence intensity (a.u.)

Sequence	binding signal
AAACCATTCGCCCGATTTGATCCACATCACCACTTTGGTTCGGAGTCACCTAGTGCAG	10400 fluorescence intensity (a.u.)
CGGGAGGGGAGGGGAATGGATGTGGGGAGGAGAGAGACTGCGGAGTCACCTAGTGCAG	4600 fluorescence intensity (a.u.)
TGAACCCCACATGTCAGCTTTACTACTCCCTTCTTCCCTACGGAGTCACCTAGTGCAG	4350 fluorescence intensity (a.u.)
CACAGTGCACGCACGCAGCTACAAAGATGTCGTACGACCACGGAGTCACCTAGTGCAG	3260 fluorescence intensity (a.u.)
CCACGGGTTCTTCCTCGATGCCTTCTCCGGCGCCGTCCGGCGGAGTCACCTAGTGCAG	45300 fluorescence intensity (a.u.)
CTTCCACTGACATGACACCAAGAGACCACTTTCTTTAATTCGGAGTCACCTAGTGCAG	3250 fluorescence intensity (a.u.)
ACCACATCCACTGCCGCGCCACGCCTCTCGGCCGCCACACCGGAGTCACCTAGTGCAG	3770 fluorescence intensity (a.u.)
GACAGATGTGCTGAGTGCTGACGTGGTTAAACTAACCTCGCGGAGTCACCTAGTGCAG	16100 fluorescence intensity (a.u.)
ATGTGTAATGACATGACTAGGCATTCCCTTCAGTTAGTCTCGGAGTCACCTAGTGCAG	9940 fluorescence intensity (a.u.)
TTTATTACACAACGCAACTGGCCAGACTTTAGCGGGTCATCGGAGTCACCTAGTGCAG	46000 fluorescence intensity (a.u.)
ACAGACTTGTTTAAGTTACAAGACGATACTATAAGAATTTCGGAGTCACCTAGTGCAG	41100 fluorescence intensity (a.u.)
CAAGAGAAAATAGCCAAAATAATAGCAGTAAGAACACAATCGGAGTCACCTAGTGCAG	15400 fluorescence intensity (a.u.)
CACGCGCCGGTGCCTTGCGCCGTCACCGTGCCAGCCCAGCCGGAGTCACCTAGTGCAG	5670 fluorescence intensity (a.u.)
ACTAATTGTGGCCATGTTCATCGTGCAGTTCCTTGGATCTCGGAGTCACCTAGTGCAG	17300 fluorescence intensity (a.u.)
TATTACCACGTAGGCGCCACGTGGCGCCACGTCAGCAAAACGGAGTCACCTAGTGCAG	42100 fluorescence intensity (a.u.)
TGAGTGAATACACAGTACTATGACGACGATAAGGTTGGGGCGGAGTCACCTAGTGCAG	32700 fluorescence intensity (a.u.)
GCCTGTAGCCTGGTGGTTACAAGAGCCTCAGTAGCACCTGCGGAGTCACCTAGTGCAG	3250 fluorescence intensity (a.u.)
GACGCATGCACGCCGCCACGTCGCGCGCCATGGCCACCCCCGGAGTCACCTAGTGCAG	9700 fluorescence intensity (a.u.)
CATATATGGACAGGCAACGGCATGTCGTGTTCGTACAAATCGGAGTCACCTAGTGCAG	3190 fluorescence intensity (a.u.)

Sequence	binding signal
ATTCTTTTACCGCGTTGATGAATCGGATTCGTTCCGGTTTCGGAGTCACCTAGTGCAG	3360 fluorescence intensity (a.u.)
TTGTCGCGATGTGCCCCTTCTACGGGGTGCCACGTCACATCGGAGTCACCTAGTGCAG	39500 fluorescence intensity (a.u.)
AGCTCAGCTGTCACGGTGTCACCTGTCAGCGCCCACAACTCGGAGTCACCTAGTGCAG	6140 fluorescence intensity (a.u.)
CATTGCTTTGTTTGATCTTGTGTGCCAATAATTGATGAAACGGAGTCACCTAGTGCAG	55900 fluorescence intensity (a.u.)
GCGTACGGCTGCCTAATGCAGAGCCTGACGTGGCGAGCTGCGGAGTCACCTAGTGCAG	17400 fluorescence intensity (a.u.)
ATCTTAAATACTACTAGAAATTAACGGAGACTAAGGCTTGCGGAGTCACCTAGTGCAG	26500 fluorescence intensity (a.u.)
GGCAAATCGGTAATTGCCATGTCACAAGAGTGGCAAATAGCGGAGTCACCTAGTGCAG	8900 fluorescence intensity (a.u.)
TGTGGTTGGTGTCGATTTGGAATGGGGTGAAATGGACTGGCGGAGTCACCTAGTGCAG	3260 fluorescence intensity (a.u.)
CACGGCATCGGCATCGGCAGCCACGCCTCGCGTGGCACGGCGGAGTCACCTAGTGCAG	4720 fluorescence intensity (a.u.)
CATGCAGTCAATAGTGTGACTGTAACTTAAACGGTCACACCGGAGTCACCTAGTGCAG	3750 fluorescence intensity (a.u.)
ATGTCAAGACAACAACAGTTGTAAATGTGATCTGGACATACGGAGTCACCTAGTGCAG	3540 fluorescence intensity (a.u.)
GCCGACACGTCGCGACGCCGCTTGCCACGCGCCACGCGCGCGGAGTCACCTAGTGCAG	6450 fluorescence intensity (a.u.)
GCAGTGGCTAAGCTTAAGCTCAGGTATGATGACTCGTTGGCGGAGTCACCTAGTGCAG	3610 fluorescence intensity (a.u.)
CGGGAGAGAGGATCGGGAGAGATAGGGTTAGGGTTAGGGTCGGAGTCACCTAGTGCAG	3320 fluorescence intensity (a.u.)
AGAGGCGAAATCGCGGCTACGGAGGCGGCGGCGGTGGCGGCGGAGTCACCTAGTGCAG	3390 fluorescence intensity (a.u.)
CCGACAAAAGATGGTTTCTCCATCAGTGAAGACACAATGTCGGAGTCACCTAGTGCAG	19500 fluorescence intensity (a.u.)
GTTCGGTTTCGCGGTCAAGCGCGTGACGTGAGGTCGCCCACGGAGTCACCTAGTGCAG	5720 fluorescence intensity (a.u.)
GGCGGCACAGGTCGCCGTCGTCGCCACCGACGCGGCGTCGCGGAGTCACCTAGTGCAG	3730 fluorescence intensity (a.u.)
